Measurements published in PubChem BioAssay.
Active and inactive are the calls of the source. Unless noted, no rule for the calls is given here.

Experiments:
[1] = HepG2 liver cancer cell viability effects, profiling panel, resazurin fluorescence, 24 h, PK04 Diversity Set (AID 1172); conditions: higher = more signal
[2] = basal S. cerevisiae growth modulation, no modifier, primary screen, OD600, strain BY4716, 24 h, basal condition (AID 1173); conditions: OD600, 24 h, higher = more signal, called active from +8 up or from −8 down
[3] = MM1S myeloma cell viability, profiling panel, resazurin fluorescence, basal, 24 h, PK04 Diversity Set (AID 1174); conditions: higher = more signal, called active from +8 up or from −8 down;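 also: MM1S multiple myeloma cell line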
[4] = target: Dihydroorotate dehydrogenase (quinone), mitochondrial (Plasmodium falciparum (isolate 3D7)) (UniProt Q08210); test: PfDHODH enzyme inhibitors, primary screen, biochemical, C-terminal His tag, absorbance 600 nm (AID 1175); conditions: DCIP absorbance 600 nm, higher = more signal, called active from +8 up or from −8 down;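 also: recombinant parasite enzyme with a five histidine tag at its C terminus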
Dihydroorotate dehydrogenase (quinone), mitochondrial (Plasmodium falciparum (isolate 3D7)), sequence (Q08210 whole entry, looked up): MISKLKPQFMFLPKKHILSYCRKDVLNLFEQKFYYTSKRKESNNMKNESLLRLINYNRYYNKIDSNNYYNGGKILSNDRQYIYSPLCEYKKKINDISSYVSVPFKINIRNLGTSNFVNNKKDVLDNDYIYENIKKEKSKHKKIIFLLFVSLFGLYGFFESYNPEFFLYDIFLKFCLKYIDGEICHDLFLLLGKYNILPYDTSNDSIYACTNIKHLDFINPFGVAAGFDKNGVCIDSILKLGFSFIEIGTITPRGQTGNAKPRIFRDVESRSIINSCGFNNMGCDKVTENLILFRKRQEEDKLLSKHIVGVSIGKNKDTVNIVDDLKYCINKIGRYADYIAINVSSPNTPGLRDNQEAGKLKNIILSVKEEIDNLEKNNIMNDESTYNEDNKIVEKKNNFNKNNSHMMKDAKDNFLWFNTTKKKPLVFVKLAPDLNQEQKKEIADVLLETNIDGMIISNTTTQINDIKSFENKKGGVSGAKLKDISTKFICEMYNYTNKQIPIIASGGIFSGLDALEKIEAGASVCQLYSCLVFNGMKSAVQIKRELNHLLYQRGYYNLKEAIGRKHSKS

[5] = P. aeruginosa biofilm formation inhibitors, primary screen, strain PAO1, LB-PBS medium, absorbance 600 nm (AID 1176); conditions: P. aeruginosa PAO1 growth/biofilm, A600, 12 h; higher = more signal
[6] = S. cerevisiae RM11-1a growth modifiers, primary screen, strain RM11-1a, OD600, basal, 24 h (AID 1177); conditions: OD600, 24 h, higher = more signal, called active from +8 up or from −8 down;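 also: cultures grown under basal conditions with no added stressor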
[7] = E. coli acrAB mutant growth effects, primary screen, E. coli filamentation inducers, strain DRC39, OD650, 24 h (AID 1178); conditions: higher = more signal, called active from +8 up or from −8 down;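 also: growth measured as culture turbidity by optical density at 650 nm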
[8] = E. coli acrAB mutant growth effects, primary screen, E. coli filamentation inducers, strain DRC39, OD650, 48 h (AID 1179);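 also: screen aims at cell division blockers that make cells filament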; conditions: E. coli DRC39 delta-acrAB growth, higher = more signal, called active from +8 up or from −8 down
[9] = RPMI8226 myeloma cell viability, profiling panel, resazurin fluorescence, basal, 24 h, PK04 Diversity Set (AID 1180); conditions: higher = more signal;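 also: RPMI8826 multiple myeloma cell line at 5000 cells per well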
[10] = target: E3 ubiquitin-protein ligase XIAP (Homo sapiens) (UniProt P98170); test: XIAP binders, primary screen, biophysical, small-molecule microarray, fluorescence 635 nm (AID 1181); conditions: small-molecule microarray binding, higher = more signal;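 also: score merges 667 nm emission and signal to noise over triplicate slides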
E3 ubiquitin-protein ligase XIAP (Homo sapiens), sequence (P98170 whole entry, looked up): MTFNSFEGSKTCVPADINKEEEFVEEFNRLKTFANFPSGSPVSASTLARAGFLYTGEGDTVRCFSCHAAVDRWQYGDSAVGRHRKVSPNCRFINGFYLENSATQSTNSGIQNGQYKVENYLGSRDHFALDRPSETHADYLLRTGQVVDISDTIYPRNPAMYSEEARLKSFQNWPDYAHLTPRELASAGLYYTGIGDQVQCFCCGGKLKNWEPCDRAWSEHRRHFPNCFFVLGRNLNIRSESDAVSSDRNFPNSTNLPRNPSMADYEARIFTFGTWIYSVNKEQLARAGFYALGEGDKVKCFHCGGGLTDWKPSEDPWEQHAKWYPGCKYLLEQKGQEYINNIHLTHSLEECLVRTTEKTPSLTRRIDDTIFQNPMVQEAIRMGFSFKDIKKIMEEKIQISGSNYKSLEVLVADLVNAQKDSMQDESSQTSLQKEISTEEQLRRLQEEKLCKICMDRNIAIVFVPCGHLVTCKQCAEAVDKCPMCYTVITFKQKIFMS

[11] = system: XIP peptide (Xip251-270) binding; test: small-molecule binders of XIP peptide, primary screen, biochemical, small-molecule microarray, fluorescence 635/667 nm, 0.1 µg/mL protein (AID 1182); conditions: fluorescent protein binding, 635 nm, higher = more signal, called active from +8 up or from −8 down
XIP peptide (Xip251-270) = test: small-molecule binders of XIP peptide, primary screen, biochemical, small-molecule microarray, fluorescence 635/667 nm, 0.5 µg/mL protein (AID 1183); conditions: small-molecule microarray binding, fluorescence 635 nm; higher = more signal
[12] = Plasmodium falciparum growth inhibition, primary screen, strain 3D7, DAPI fluorescence, 100 nL (AID 1184);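 also: parasites grown inside human red blood cells in medium with human serum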; conditions: P. falciparum 3D7 growth, 3 d, higher = more signal
[13] = target: Homeobox protein Hox-A13 (Mus musculus) (UniProt Q62424); test: inhibitors of HoxA13-DNA binding, primary screen, biochemical, fluorescence polarization, labeled oligonucleotide (AID 1185); conditions: 15 min, higher = more signal, called active from +8 up or from −8 down
Homeobox protein Hox-A13 (Mus musculus), sequence (Q62424 whole entry, looked up): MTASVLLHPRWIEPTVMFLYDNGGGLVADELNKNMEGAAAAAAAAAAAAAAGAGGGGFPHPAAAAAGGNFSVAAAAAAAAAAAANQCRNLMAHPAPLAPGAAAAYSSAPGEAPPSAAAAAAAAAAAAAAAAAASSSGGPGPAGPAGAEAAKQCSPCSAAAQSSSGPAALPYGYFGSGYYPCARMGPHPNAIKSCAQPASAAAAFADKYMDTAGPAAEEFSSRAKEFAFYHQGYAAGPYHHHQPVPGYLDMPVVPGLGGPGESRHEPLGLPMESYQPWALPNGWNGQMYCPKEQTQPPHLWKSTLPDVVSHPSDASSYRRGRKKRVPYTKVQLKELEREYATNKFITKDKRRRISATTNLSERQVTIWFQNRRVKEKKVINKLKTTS

[14] = inhibitors of hydroxyurea-induced Chk1 phosphorylation, primary screen, imaging, HeLa, phospho-Chk1 antibody, percent positive cells (AID 1186); conditions: hydroxyurea-induced phospho-Chk1 immunofluorescence imaging, higher = more signal
[15] = inhibitors of hydroxyurea-induced Chk1 phosphorylation, primary screen, imaging, HeLa, phospho-Chk1 nuclear intensity (AID 1187); conditions: hydroxyurea-induced phospho-Chk1 immunofluorescence imaging, higher = more signal

| Structure (SMILES) | z-score [1] | z-score [2] | z-score [3] | composite z-score [4] | z-score [5] | z-score [6] | z-score [7] | z-score [8] | z-score [9] | composite z-score [10] | composite z-score [11] | composite z-score (XIP peptide (Xip251-270)) | z-score [12] | z-score [13] | z-score [14] | z-score [15] |
| --- | --- | --- | --- | --- | --- | --- | --- | --- | --- | --- | --- | --- | --- | --- | --- | --- |
| CN(C)CCCNC(=O)[C@@H]1c2ccccc2C(=O)N(C2Cc3ccccc3C2)[C@H]1c1ccc(CO)cc1 | -0.785 | -0.944 (inactive) | 0.0257 (inactive) | -0.487 (inactive) | 0.444 (inactive) | -0.632 (inactive) | 0.615 (inactive) | 0.597 (inactive) | 0.461 | 0.0345 | -0.233 (inactive) | 0.677 | -1.09 | 0.84 (inactive) | -0.765 (inactive) | -0.961 (inactive) |
| CC(C)C[C@H]1NC(=O)[C@H](Cc2ccccc2)NC(=O)[C@@]23C(=O)N[C@@H](Cc4ccccc4)C2[C@H](C)[C@@]2(C)O[C@H]2C3/C=C/C/C=C\CNC1=O (stereo partly drawn) | -0.59 | -0.396 (inactive) | -0.263 (inactive) | -0.228 (inactive) | 0.519 (inactive) | -0.711 (inactive) | -0.437 (inactive) | -0.231 (inactive) | -0.0041 | -0.17 | 0.252 (inactive) | 0.718 | -0.799 | -7.8 (inactive) | -0.157 (inactive) | 0.005 (inactive) |
| COc1ccc(CCNC(=O)[C@@H]2c3ccccc3C(=O)N(CC34CC5CC(CC(C5)C3)C4)[C@H]2c2ccc(CO)cc2)cc1 | 0.556 | -0.547 (inactive) | -1.05 (inactive) | 0.12 (inactive) | 0.565 (inactive) | -0.134 (inactive) | 0.517 (inactive) | 0.119 (inactive) | 0.618 | 0.399 | 1.92 (inactive) | 0.55 | -2.14 | -4.4 (inactive) | -0.0198 (inactive) | 0.432 (inactive) |
| Cc1ccc(S[C@]2(C(=O)NCCCN(C)C)CC(=O)N(Cc3ccccc3Cl)[C@@H]2c2ccc(CO)cc2I)cc1 | -0.0565 | -2.11 (inactive) | -2.51 (inactive) | 0.648 (inactive) | -0.833 (inactive) | 0.995 (inactive) | 0.165 (inactive) | -0.352 (inactive) | -1.5 | -0.133 | 0.0919 (inactive) | 0.856 | -0.344 | -1.48 (inactive) | -0.0214 (inactive) | 0.0301 (inactive) |
| CCOC(=O)C1=CC[C@@H](c2ccc(F)cc2)N(S(=O)(=O)c2ccc(C)cc2)[C@H]1c1ccc([N+](=O)[O-])cc1 | 1.09 | 1.18 (inactive) | 0.0003 (inactive) | -0.554 (inactive) | 0.0362 (inactive) | 0.248 (inactive) | 0.253 (inactive) | 0.321 (inactive) | -0.678 | 0.0077 | 0.1 (inactive) | 0.559 | -1.8 | 0.532 (inactive) | 0.355 (inactive) | 0.593 (inactive) |
| C=CCC(OC(C)=O)[C@@H]1[C@@H](N(Cc2ccc(-c3cccc(C(F)(F)F)c3)o2)C(=O)Cc2ccc(F)cc2)c2cc(OCCCO)ccc2N1C(=O)c1ccc2ccccc2n1 (stereo partly drawn) | 0.286 | 0.441 (inactive) | 0.229 (inactive) | -0.235 (inactive) | 0.927 (inactive) | -0.116 (inactive) | -0.36 (inactive) | -0.15 (inactive) | -0.128 | 0.0454 | -0.384 (inactive) | -0.904 | 0.587 | -2.08 (inactive) | 0.918 (inactive) | 0.64 (inactive) |
| [N-]=[N+]=NCc1ccccc1C[C@@]1(C(=O)O)N=C(c2ccc(OCCCO)cc2)O[C@@H]1c1ccccc1CN=[N+]=[N-] | 1.86 | -4 (inactive) | 0.781 (inactive) | -1.62 (inactive) | -0.608 (inactive) | -0.916 (inactive) | 0.274 (inactive) | 0.697 (inactive) | 1.03 | 0.209 | 0.673 (inactive) | 0.512 | 0.107 | -5.11 (inactive) | -0.199 (inactive) | -0.026 (inactive) |
| COC(=O)c1c(CC[C@@H](CO)NC(=O)N[C@@H](Cc2ccccc2)Cn2cc(-c3cncn3C)nn2)oc(C(C)=O)c1C(=O)OC | -0.649 | -0.615 (inactive) | 0.448 (inactive) | -2.95 (inactive) | -1.25 (inactive) | -0.688 (inactive) | 0.681 (inactive) | 0.438 (inactive) | -0.332 | 0.14 | 0.606 (inactive) | 0.851 | -2.06 | -4.35 (inactive) | -0.331 (inactive) | -0.0353 (inactive) |
